Assay outcomes: PubChem BioAssay, National Center for Advancing Translational Sciences (NCATS)
Rows were chosen to be rich in hits. Some 15% of all compounds tested hit in one or more screens of this group.
VP16 counter = inhibits Gal4-VP16 luciferase reporter, ROR gamma counter-screen; Potency, µM (titrated, usually from 53.6 µM), without a hit: top-dose activity, negative = inhibition, usual class: inhibitors; 3.5% of 310,000 active; AID 2546; Drosophila S2 Gal4-VP16 UAS-luciferase, luminescence, 20 h;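 also: Gal4-VP16 expression switched on by copper sulfate through the metallothionein promoter; nearly all actives have a fitted effect of over 50% in size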
RORgamma inh = ROR gamma (mouse) transcription inhibition. P51450. Drosophila S2 Gal4-RORgamma UAS-luciferase reporter, 20 h. Potency, µM (series often up to 53.6 µM), inactives show at the top dose activity change, negative = inhibition, most hits filed as inhibitors. 5.4% of 310,000 active. AID 2551; also: nearly all actives have a fitted effect of over 60% in size
Target sequence (P51450 whole entry, looked up, the tested form may be a part): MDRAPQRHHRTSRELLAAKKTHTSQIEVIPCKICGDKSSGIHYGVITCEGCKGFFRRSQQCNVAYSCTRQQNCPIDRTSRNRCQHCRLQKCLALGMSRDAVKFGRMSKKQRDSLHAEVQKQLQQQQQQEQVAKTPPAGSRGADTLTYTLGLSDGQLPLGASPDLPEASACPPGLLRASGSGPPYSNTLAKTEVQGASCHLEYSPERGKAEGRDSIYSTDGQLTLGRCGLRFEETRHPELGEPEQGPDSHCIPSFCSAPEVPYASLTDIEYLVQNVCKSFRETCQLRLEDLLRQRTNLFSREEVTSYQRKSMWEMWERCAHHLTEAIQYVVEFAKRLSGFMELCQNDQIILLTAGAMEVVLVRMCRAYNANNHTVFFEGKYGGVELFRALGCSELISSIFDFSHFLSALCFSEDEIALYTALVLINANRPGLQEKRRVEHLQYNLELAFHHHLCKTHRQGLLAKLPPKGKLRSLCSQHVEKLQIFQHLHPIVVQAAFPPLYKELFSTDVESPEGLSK
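Stable Schneider cell line, Gal4 DNA-binding domain fused to ROR gamma, UAS-luciferase. Cmpd 1 hr RT → CuSO4 700 uM final → 20 hr RT → luciferase reagent 10 min → luminescence.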
ELG1 DNA repair = inhibitors of ELG1-dependent DNA repair in HEK293T cells | Potency, µM (highest dose often 46.1 µM), inactives show at the top dose activity change, negative = inhibition, actives largely listed as inhibitors | 2.3% of 330,000 active | AID 504467 | HEK293T ELG1-luciferase reporter, luminescence, 16 h; DNA damage induced by 5-fluorouridine; also: nearly all actives have a fitted effect of over 55% in size
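DMSO vehicle served as the neutral condition. Each well held 2,000 cells given 5-fluorouridine plus compound; after 16 hr at 37 °C/5% CO2, ONE-Glo was added and luciferase measured 30 min later.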
TDP1 cell CPT = DT40-hTDP1 cell growth loss with CPT | chicken DT40 Tdp1-/-;hTDP1 cells + 20 nM CPT, ATP luminescence, 48 h | Potency, µM (highest dose often 46.2 µM), inactives show at the highest dose activity change, negative = growth inhibition, actives largely listed as inhibitors | 12% of 420,000 active; also: nearly all actives have a fitted effect of over 55% in size
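Chicken DT40 Tdp1-/- cells complemented with human TDP1, 400 cells/well, exposed to compounds plus 20 nM camptothecin for at least 48 h at 37 C; viability read as ATP content by CellTiter-Glo luminescence.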
12-LOX inh = ALOX12 (human) lipoxygenase inhibition; P18054; purified 12hLO, xylenol orange hydroperoxide absorbance; Potency, µM (top dose mostly 108 µM), for the others: at the highest dose activity change, negative = inhibition, most hits filed as inhibitors; 1.1% of 580,000 active
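Hydroperoxide product was detected by ferrous iron/xylenol orange as the 573 to 405 nm absorbance ratio. Arachidonic acid at 40 uM (final) was turned over for 30 min at room temperature by 150 nM human 12hLO, pH 7.0 Hepes buffer, after 15 min compound preincubation.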
TDP1 cell noCPT = qHTS for Inhibitors of human tyrosyl-DNA phosphodiesterase 1 (TDP1): qHTS in cells in absence of CPT; DT40 Tdp1-/- hTDP1 cells, no CPT, ATP luminescence, 48 h; AID 686978, 2013; Potency, µM (highest dose often 46.2 µM), for inactives: at the highest dose activity change, negative = growth inhibition, hits mostly inhibitors; 15% of 420,000 active; also: nearly all actives have a fitted effect of over 55% in size
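Chicken DT40 Tdp1-/- cells complemented with human TDP1, screened without camptothecin (DMSO vehicle only), 400 cells/well. Compounds pin-transferred, cells incubated at 37 °C for at least 48 hr. Growth read as ATP-dependent luminescence (CellTiter-Glo, 30 min at RT).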
Numbers without * were called inactive; ? = inconclusive; . = not tested or not shown; [ ] = dose if it differs, or a comment. Calls follow the shape of the dose curve; as a rule, active = well fitted curve in the direction sought with a large enough effect; inconclusive = small, poorly fitted or top-dose-only effect, or another doubt; inactive = no such curve, though single readings can be large; an effect the other way counts as inactive or inconclusive. % is scaled to controls: 0 for no effect and ±100 for the full control effect; potency is read from the fitted curve at half-maximal effect.

SMILES	VP16 counter	RORgamma inh	ELG1 DNA repair	TDP1 cell CPT	12-LOX inh	TDP1 cell noCPT
CC(CN1CCCCC1)OC(=O)C(C)(c1ccccc1)c1ccccc1 (stereo not given)	-11.1%	-20.8%	-11.9%	?	51.3%	20.6µM*
CCOC(=O)c1ccc(N2C(=O)C3CC=CCC3C2=O)cc1 (stereo not given)	.	6.9%[0.365 µM]	26.1%	0.2%	-2.7%	-4.3%
CN(C)S(=O)(=O)c1ccc(Cl)c(NC(=O)CN2CCN(c3ccccn3)CC2)c1	-4.4%	?	-5.3%	?	7.9%	23.1µM*
CC(=O)N1CCCC(C)(C(=O)N(C)Cc2cccc3ccccc23)C1 (stereo not given)	.	.	.	23.1µM*	12.7%	?
O=C(Nc1cccnc1)c1ccc(-c2ccc(Cl)cc2)o1	-5.6%	38.5%	?	-5.1%	-4.8%	-11.9%
COc1cccc(Oc2cn[nH]c2-c2ccc(OC)cc2O)c1	12.6µM*	7.08µM*	?	?	?	?
C/C(Cc1ccccc1)=N\NC(=O)c1ccc(C)cc1	.	.	.	.	32.9%	.
Cc1c(Cl)cccc1-c1ccc(CNc2ccc3[nH]c(=O)[nH]c3c2)o1	.	.	.	3.26µM*	?	?
CCCS(=O)(=O)N1CCN(S(=O)(=O)c2ccccc2[N+](=O)[O-])CC1	0.4%	4.4%	-12.5%	0.0%	12.2%	-1.0%
CCC1CCCCN1S(=O)(=O)c1ccc(S(=O)(=O)N(Cc2cccs2)C2CC2)cc1 (stereo not given)	1.4%	11.9%[10 µM]	?	18.4µM*	11.2%	23.1µM*
CCOC(=O)c1cnc2ccccc2c1N1CCC(C(=O)OC)CC1	.	.	.	.	-2.8%	.
Cc1nnc(-c2cccc(Br)c2)c2cn(-c3ccccc3Cl)nc12	3.7%	-6.0%	-17.3%	23.1µM*	-60.5%	?
CN(C)Cc1ccccc1-c1ccc2ncnc(N3CCOCC3)c2c1	-11.2%	-15.5%	.	?	?	20.6µM*
CC(C)N(CCNC(=O)c1n[nH]c(=O)c2ccccc12)C(C)C	.	.	.	.	0.1%	.
CCCN1C(=O)/C(=C/c2ccc3c(c2)OCO3)NC1=S	?	8.91µM*	?	-10.8%	-57.6%	-18.6%
CCc1nnc([C@@H]2CC(F)(F)CN2C(=O)Cn2cccn2)o1	.	.	.	.	4.2%	.
Cc1ccc(-c2nc3nc(CN4CCCC4)cc(=O)n3[nH]2)cc1	.	.	.	.	-5.9%	.
Cn1nc(C(F)(F)F)c2cc(C(=O)Nc3ccc(C(F)(F)F)cc3)sc21	-1.7%	13.5%	?	?	?	20.6µM*
COc1ccccc1NC(=O)N1CC[C@H](c2nnc(-c3ccc(C)cc3)o2)C1	.	.	.	.	8.1%[176 µM]	.
CN(Cc1ccco1)C(=O)CCc1ncc(-c2c(F)cccc2F)o1	.	.	.	.	14.4%	.
CCc1ccc(-n2nc3ccc(NC(=O)c4cc5ccccc5o4)cc3n2)cc1	.	.	.	?	-27.9%	4.61µM*
Cc1c(Cl)cccc1NC(=S)NCCc1ccc(Cl)cc1	3.16µM*	5.62µM*	-9.5%	?	25.1µM*	?
O=C(N/N=C/C(Br)=C\c1ccccc1)c1n[nH]c2c1CCC2	-73.2%	?	?	0.231µM*	-8.5%	0.231µM*
CCN(CC)c1nn2c(=O)c(C(=O)NCc3ccc(F)cc3)cnc2s1	.	.	.	?	-27.2%	?
C[C@@H](O)CCCCn1c(=O)c2c(ncn2C)n(C)c1=O	.	.	.	.	0.6%	.
SMILES	VP16 counter	RORgamma inh	ELG1 DNA repair	TDP1 cell CPT	12-LOX inh	TDP1 cell noCPT
COc1ccccc1-c1c(C)nn2c(-c3ccccc3)cc(C)nc12	-0.3%	-3.5%	?	14.6µM*	4.3%	20.6µM*
N=c1c2c(ncn1CCN1CCOCC1)Oc1cc(O)ccc1C2c1ccccc1 (stereo not given)	13.4%	-12.5%	-29.4%	1.2%	0.5%	?
CCCC(=O)Nc1ccc(-c2csc(N/N=C\c3ccncc3)n2)cc1	-4.1%	21.2%	?	10.3µM*	?	8.2µM*
Cc1cc(C)c2oc(-c3ccc(Cl)c(NC(=O)c4cccs4)c3)nc2c1	.	.	.	.	-9.4%	.
O=C(c1ccc2c(c1)OCO2)N1CCC2(CC1)COc1ccccc1CN2	.	.	.	.	-6.2%	.
S=C(NCCc1ccccc1)NC1CCCc2ccccc21 (stereo not given)	.	.	.	.	14.1µM*	.
COc1ccc(-c2c(NC(=O)c3cc(OC)c(OC)c(OC)c3)oc3ccc(Cl)cc3c2=O)cc1	.	.	.	.	-16.5%	.
COC(=O)CNC(=O)C12CC3CC(C1)CC(c1ccccc1)(C3)C2	.	.	.	.	-14.9%	.
CCOC(=O)N1CCN(C(=O)C2CCCN(S(=O)(=O)c3ccc(C)cc3)C2)CC1 (stereo not given)	-8.0%	-24.4%	-6.5%	?	23.4%	16.4µM*
Cc1ccncc1C(=O)N1CCCC(c2nc(-c3cccnc3)no2)CCNC(=O)CC1 (stereo not given)	.	.	.	.	7.1%	.
CCCCn1c(N)c(N(C)C(=O)C2Cc3ccccc3C(=O)O2)c(=O)[nH]c1=O (stereo not given)	.	.	.	.	21.7%	.
Cc1c(Cl)cccc1NC(=O)Cn1nnc2sc3c(c2c1=O)CCCC3	.	.	.	-9.1%	-13.2%	2.9%
Cc1ccc(-c2csc(NC(=O)CN3CCOCC3)n2)cc1C	1.5%	34.9%	2.2%	?	.	16.4µM*
Cn1c(=O)c2c(nc(NCc3ccco3)n2Cc2ccccc2Br)n(C)c1=O	.	.	.	.	-1.3%	.
O=S(=O)(c1cccs1)N1CN(Cc2ccco2)c2nc3ccccc3nc21	-24.3%	?	?	?	-12.1%	13µM*
COc1ccc(OC)c(NC(=O)COC(=O)c2c3c(nc4ccccc24)CCCC3)c1	-21.1%	-0.6%	11.6µM*	23.1µM*	-17.0%	20.6µM*
COc1ccc(CNC(=O)c2cc(Nc3ccc(C)cc3C)nc3ccccc23)cc1	.	.	.	18.4µM*	?	20.6µM*
Cc1nnnn1-c1cccc(C(=O)N2CC[C@@](O)(C3CCOCC3)[C@H](C)C2)c1	.	.	.	.	2.0%	.
O=C(NCc1ccccc1)C1=C[C@H](c2csc3ccccc23)C[C@H](OCCCCO)O1	20.1%	?	?	16.4µM*	281.6%	18.4µM*
